Assay results from PubChem BioAssay (NCATS).
Inconclusive results are not listed. Active and inactive are the calls of the source. Calls come from the whole dose curve; as a rule, active = well fitted inhibition curve with a large enough effect; inconclusive = small, poorly fitted or top-dose-only effect; inactive = flat fitted curve, though single readings scatter.

Tested on: HACAT
Assay: qHTS assay to identify novel small-molecules to repurpose for Merkel cell carcinoma treatment (AID 1296009); note: nearly all actives have a fitted effect of over 60% in size
Details: MCC and control cell lines, CellTiter-Glo viability, 72 h; at 44.8 µM (top of the series) unless noted
Summary of the method: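 72 hr, 37 degree celsius; NPC 8-pt / MIPE 11-pt dose response; compound pinned in DMSO; CellTiter-Glo, 10 min RT, luminescence; normalized to no-cell and DMSO controls.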

Row | Structure (SMILES) | outcome
1 | NC1(c2ccc(NC(=O)c3ccnc(-c4cc(C(=O)O)ccn4)c3)cc2)CC1 | inactive
2 | OC[C@@]1(O)CO[C@@H](OC[C@H]2O[C@@H](OCc3ccccc3)[C@H](O)[C@@H](O)[C@@H]2O)[C@@H]1O | inactive [at 17.4 µM]
3 | CC1(C)CC2C(O)C3=C(CC(C)(O)C2C1)C(=O)OC3 (configuration not stated) | inactive
4 | COc1c2c(c(C)c3c1C(=O)OC3)OC1(C)CC(O)C34OC(O)(CCC3(C)C1C2)OC4(C)C (configuration not stated) | inactive [at 17.4 µM]
5 | COc1cc(C2OCC3(O)C(c4ccc(O[C@@H]5O[C@H](CO)[C@@H](O)[C@H](O)[C@H]5O)c(OC)c4)OCC23O)ccc1O (some centres not stated) | inactive [at 17.4 µM]
6 | CC1=CC2=C(C)C(=O)[C@](C)(O)[C@H](O)C2=CO1 | inactive
7 | C[C@]12CCC[C@](C)(C(=O)O)C1[C@@H](O)[C@@H](O)C13CC(CCC12)C(CO)(O[C@@H]1O[C@H](CO)[C@@H](O)[C@H](O)[C@H]1O)C3 (some centres not stated) | inactive [at 17.4 µM]
8 | C=C1CCC2C(C)(C(=O)O)CCCC2(C)C1CC/C(C)=C\CO (configuration not stated) | inactive
9 | C=CC(C)(O)C1CC2C3(C)CCCC(C)(C)C3C(O)C(O)C2(C)O1 (configuration not stated) | inactive
10 | CC(C)(O)C1CCC2(C)CCCC(C)(O)C2C1 (configuration not stated) | inactive
11 | CC(=O)O[C@H]1C[C@@]2(C)[C@@H](CC[C@H]3[C@@]4(C)C=CC(=O)[C@@H](C)[C@@H]4[C@H](OC(C)=O)C(=O)[C@@]32C)/C1=C(\CCC=C(C)C)C(=O)O | inactive [at 17.4 µM]
12 | COC(=O)C(Cc1ccccc1)NC(=O)c1ccccc1 (configuration not stated) | inactive
